High-throughput results (PubChem BioAssay)
Shown are actives, neighbours in structure and some others; about 19% of the full set was active somewhere.
VP16 counter – Gal4-VP16 reporter inhibition counter-screen. Potency, µM (titrated, usually from 53.6 µM), inactives show at the highest dose activity, negative = inhibition, hits mostly inhibitors. AID 2546. 3.5% of 310,000 active. Drosophila S2 Gal4-VP16 UAS-luciferase, luminescence, 20 h;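 further: Gal4-VP16 expression switched on by copper sulfate through the metallothionein promoter; nearly all actives have a fitted effect of over 50% in size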
RORg inh – ROR gamma (mouse) transcription inhibition | Drosophila S2 Gal4-RORgamma UAS-luciferase reporter, 20 h | AID 2551 | 5.4% of 310,000 active | Potency, µM (top dose mostly 53.6 µM), for the others: at the top dose activity change, negative = inhibition, most hits filed as inhibitors | P51450; further: nearly all actives have a fitted effect of over 60% in size
Target sequence (P51450 whole entry, looked up, the tested form may be a part): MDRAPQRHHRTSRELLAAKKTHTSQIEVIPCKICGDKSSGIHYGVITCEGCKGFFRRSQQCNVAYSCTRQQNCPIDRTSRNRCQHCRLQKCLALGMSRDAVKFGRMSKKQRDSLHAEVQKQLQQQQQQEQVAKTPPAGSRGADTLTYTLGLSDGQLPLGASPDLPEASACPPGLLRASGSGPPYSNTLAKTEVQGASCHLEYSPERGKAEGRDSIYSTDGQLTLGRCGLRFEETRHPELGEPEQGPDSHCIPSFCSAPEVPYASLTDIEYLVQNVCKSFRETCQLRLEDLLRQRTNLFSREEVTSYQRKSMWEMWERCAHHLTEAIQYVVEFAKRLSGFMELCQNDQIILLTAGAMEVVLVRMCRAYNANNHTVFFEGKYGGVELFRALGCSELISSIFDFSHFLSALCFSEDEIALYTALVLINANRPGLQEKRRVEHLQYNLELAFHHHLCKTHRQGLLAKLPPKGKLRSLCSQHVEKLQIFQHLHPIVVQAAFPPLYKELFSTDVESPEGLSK
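Stably transfected Drosophila Schneider cells are the test system, with ROR gamma fused to Gal4 and luciferase under UAS control; luminescence is read after 20 hr of 700 uM copper sulfate induction at ambient temperature.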
DT40 TDP1 no CPT – qHTS for Inhibitors of human tyrosyl-DNA phosphodiesterase 1 (TDP1): qHTS in cells in absence of CPT | 15% of 420,000 active | AID 686978, 2013 | DT40 Tdp1-/- hTDP1 cells, no CPT, ATP luminescence, 48 h | Potency, µM (doses to about 46.2 µM), without a hit: at the highest dose activity change, negative = growth inhibition, actives largely listed as inhibitors; further: nearly all actives have a fitted effect of over 55% in size
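Stably hTDP1-transfected Tdp1-null chicken DT40 cells were treated with library compounds minus camptothecin and grown for at least 48 hr at 37 °C, after which cellular ATP was quantified by luminescence.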
TDP1 inh – inhibitors of human tyrosyl-DNA phosphodiesterase TDP1; recombinant TDP1, AlphaScreen DNA substrate cleavage; Q9NUW8; 0.28% of 350,000 active; Potency, µM (top dose mostly 130 µM), inactives show top-dose activity change, negative = inhibition, usual class: inhibitors; further: nearly all actives have a fitted effect of over 40% in size
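Compounds were preincubated with Tdp1 (1 nM final) for 15 min at room temperature before substrate (15 nM final) started a 5 min reaction; beads (10 ug/ml final) were then added for 10 min before AlphaScreen detection.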
TDP1 cell CPT – DT40-hTDP1 cell growth loss with CPT; 12% of 420,000 active; AID 686979; Potency, µM (doses to about 46.2 µM), inactives show at the highest dose activity change, negative = growth inhibition, usual class: inhibitors; chicken DT40 Tdp1-/-;hTDP1 cells + 20 nM CPT, ATP luminescence, 48 h; further: nearly all actives have a fitted effect of over 55% in size
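Chicken DT40 Tdp1-/- cells stably complemented with human TDP1 were seeded at 400 cells/well in medium containing 20 nM camptothecin, exposed to pin-transferred compounds, and grown at 37 °C for at least 48 hr. Viability was read as ATP luminescence.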
* hit, by the source's call; ? = inconclusive; . = no result shown; [ ] = another dose, or the depositor's remark. The call rests on the fitted dose curve; in most records, active means well fitted curve in the direction sought with a large enough effect; inconclusive means small, poorly fitted or top-dose-only effect, or another doubt; inactive means no such curve, though single readings can be large; an effect the other way counts as inactive or inconclusive. On the % scale 0 is the no-effect control and ±100 the full control effect; potency means the concentration at half of the fitted maximal effect.

SMILES | VP16 counter | RORg inh | DT40 TDP1 no CPT | TDP1 inh | TDP1 cell CPT
CSc1ccccc1NC(=S)Nc1ccccc1C(F)(F)F | 1.2% | ? | -21.6% | 4.5% | -1.6%
CCc1cccc2c1NC(=O)C2=O | . | . | -13.7% | . | 19.0%
CC[C@@H]1C=C(C(=O)O)[C@H](c2ccc(C)cc2)N1S(=O)(=O)c1ccc(C)cc1 | . | . | 5.6% | 0.2% | 9.3%
FC(F)(F)c1nc(N2CCCC2)ncc1-c1nnnn1-c1ccccc1 | ? | 44.0% | 23.1µM* | -4.0% | 16.4µM*
CCOC(=O)C1CCCN(Cc2ccccc2F)C1 (stereo not given) | -21.1% | 2.5% | -0.5% | -6.1% | -19.7%
Cc1ccc([C@H]2C[C@@H](n3cc(-c4ccc(F)cc4)nn3)[C@H](O)CN2CC2CCCCC2)cc1 | . | . | ? | . | -87.4%
Cc1cccc(N(CC(=O)Nc2ccc(F)cc2)S(C)(=O)=O)c1 | 10.3% | 10.2% | -11.1% | 4.6% | -2.6%
CNS(=O)(=O)c1cc(C(=O)NCc2ccco2)ccc1Cl | 8.9% | 13.9% | -17.8% | -11.4% | -9.6%
CCc1cc(=O)oc2cc(OCC(=O)NCCCN3CCOCC3)c(Cl)cc12 | -10.5% | -3.7% | 14.0% | -16.1% | 8.8%
Cc1cc2nc(-c3ccccc3)c(CC(C)(C)C)n2c(C)c1Br | . | . | 18.4µM* | . | 14.6µM*
Cc1ccc(CN2CCSc3ccc(C(=O)Nc4ccc(C)cc4)cc32)cc1 | . | . | 16.4µM* | 1.3% | 16.4µM*
Cc1nc(-c2ccc(C(F)(F)F)cc2)sc1C(=O)NN | 3.55µM* | 4.47µM* | ? | -2.6% | ?
COc1ccccc1-c1noc(CCC(=O)N2CCN(c3cc(C)ccc3C)CC2)n1 | . | . | 14.6µM* | 1.8%[56.1 µM] | ?
COc1cccc(NS(=O)(=O)c2ccc(NC(C)=O)cc2)c1 | -7.3%[0.365 µM] | ? | ? | 2.6% | ?
COC(=O)C1=C(C)N(Cc2ccc(C)cc2)C(=O)/C1=C\c1ccc(O)c(OC)c1 | -6.4% | -29.6% | -29.4% | 10.8% | 2.3%
CCc1cccc(NC(=O)Cn2ncc3c([nH]c4ccc(C)cc43)c2=O)c1 | . | . | 4.4% | 5.3% | -1.3%
N#C/C(=C\c1ccco1)c1nc2ccccc2s1 | ? | -42.6% | -27.0% | 2.7% | 8.6%
CCN(Cc1ccncc1)C(=O)c1cc(COc2c(C)cccc2C)on1 | ? | 30.8% | ? | 2.3% | 11.6µM*
CC1=CC(=O)CC(C)(C)[C@@]1(O)/C=C/[C@@H](C)O[C@@H]1O[C@H](CO)[C@@H](O)[C@H](O)[C@H]1O | . | . | -2.5% | 0.1% | -5.4%
COC(=O)c1cn(C(=O)c2ccc3c(c2)OCO3)c2ccccc12 | . | . | 16.4µM* | . | ?
COc1ccc2oc(CS(=O)c3ccccc3)c(C(=O)O)c2c1 (stereo not given) | 3.7% | -1.2% | -1.6% | . | -2.2%
COc1ccccc1-n1cnc2cc(NCc3cccs3)ccc21 | -18.6% | ? | 0.92µM* | 9.8% | 0.731µM*
Cc1cc(C)c(S(=O)(=O)NCCc2csc3nc(-c4ccc(Cl)cc4)nn23)c(C)c1 | . | . | 18.4µM* | 0.0% | ?
NS(=O)(=O)c1ccc(CNc2ncnc3sccc23)cc1 | 2.9% | -3.5% | ? | 0.0% | ?
CCC1CCCCN1CCCNC(=O)c1ccc2c(c1)NC(=O)CN2C (stereo not given) | -10.4% | -19.5% | 15.4% | 1.4% | -20.8%
SMILES | VP16 counter | RORg inh | DT40 TDP1 no CPT | TDP1 inh | TDP1 cell CPT
Cc1nc(CSc2ccc(Br)cc2)cs1 | 5.3% | 9.9% | 3.6% | . | 17.9%
CCOC(=O)c1cc2c(nc1C)-c1cc(Cl)cc(Cl)c1OC2O (stereo not given) | 5.4% | -23.5% | ? | -1.2% | ?
N#Cc1ccc(/C=C/C(=O)c2ccc3c(c2)OCO3)cc1 | -6.0% | -28.1% | 23.1µM* | 0.0% | 16.4µM*
CCOC(=O)C(C)Oc1c(C(=O)OC)sc2ncccc12 (stereo not given) | 14.1% | 7.8% | -1.1% | 3.8% | 14.2%
Cc1cc(N2CCN(C(C(=O)NC3CCCC3)C(C)(C)C)CC2)c2ccccc2n1 (stereo not given) | . | . | 11.6µM* | . | ?
COc1ccc(-c2sc3cc(OC)ccc3c2-c2ccc(OCCN3CCOCC3)cc2)cc1 | . | . | ? | 3.4%[56.1 µM] | ?
